Data on 8 compounds can be found in PubChem BioAssay (NCI).

Some test systems named below: DU-145 prostate; K-562 leukemia; MALME-3M melanoma; MDA-MB-231 breast; RXF 393 renal; SF-268 CNS; SF-295 CNS; SF-539 CNS; UACC-257 melanoma; M14 melanoma; HCT-15 colon; HT29 colon; SNB-75 CNS; SNB-19 CNS; PC-3 prostate; SK-MEL-5 melanoma; UACC-62 melanoma; LOX IMVI melanoma; SK-MEL-28 melanoma; U251 CNS.
Experiment in all cases: NCI-60 one-dose screen, 48 h (100 = growth as untreated, 0 = no growth, -100 = all killed)
Holding throughout (conditions): 10 µM unless noted

Compounds without any hit were thinned out: in the full panel of roughly 83,000, 20% have a hit.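 Plates (96-well) were seeded with cells, treated with compound at one concentration, and incubated for 48 hours before percent growth was determined.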 Unmarked numbers belong to inactive results. Activity calls are given as the source filed them. The calls were made as follows: active = growth percent below 10; inactive = the rest.

On to `NS(=O)(=O)c1ccc(-c2cc(-c3nnc(SCC(=O)Nc4ccc(C(=O)/C=C/c5ccc(Cl)cc5)cc4)n3-c3ccccc3)c3ccccc3n2)cc1`, for which the growth with DU-145 prostate was 95.7%; in the experiment on K-562 leukemia, 84.4%; with MALME-3M melanoma, 101%; with MDA-MB-231 breast, 90.8%; in the experiment on RXF 393 renal it was 93%; with SF-268 CNS, 74.8%. For the same compound, the growth in the experiment with SF-295 CNS was 101%; in the experiment with SF-539 CNS it was 92.3%; with UACC-257 melanoma, 104%; with M14 melanoma, 97.7%; in the experiment on HCT-15 colon it was 94.7%; with HT29 colon, 94.9%. Further, the growth in the experiment on SNB-75 CNS is 54%; with SNB-19 CNS, 86.8%; in the experiment on PC-3 prostate, 79.8%; with SK-MEL-5 melanoma, 92.8%; in the experiment on UACC-62 melanoma, 71%; in the experiment with LOX IMVI melanoma, 88%. Further, in the experiment with SK-MEL-28 melanoma, the growth was 97%.
For `CC1CCN(C(=O)CCCl)c2ccccc21` (stereo not drawn), the growth is 113% with DU-145 prostate; 147% in the experiment with K-562 leukemia; 121% in the experiment on MALME-3M melanoma; 85.4% in the experiment on MDA-MB-231 breast; 123% in the experiment on RXF 393 renal; 99.7% in the experiment on SF-268 CNS. Further, the growth in the experiment with SF-295 CNS is 160%; in the experiment on SF-539 CNS, 126%; in the experiment on UACC-257 melanoma, 94.2%; in the experiment on M14 melanoma, 95.4%; in the experiment on HCT-15 colon it was 102%; with HT29 colon, 102%. The growth in the experiment on SNB-75 CNS is 87.9%; in the experiment with U251 CNS, 102%; with PC-3 prostate it was 103%; in the experiment with SK-MEL-5 melanoma, 104%; in the experiment on UACC-62 melanoma, 89.7%; with LOX IMVI melanoma it was 91%. For the same compound, the growth with SK-MEL-28 melanoma is 109%.
`CCN1CCN(c2cc(C)nc(N(CCNc3ccnc4cc(Cl)ccc34)Cc3ccc4c(c3)OCO4)n2)CC1`: the growth in the experiment with DU-145 prostate is 26.5%; in the experiment with K-562 leukemia, -48.4% (active); in the experiment with MALME-3M melanoma it was -65.8% (active); in the experiment on MDA-MB-231 breast, -42.4% (active); in the experiment with RXF 393 renal it was -82.5% (active); with SF-268 CNS, 7.14% (active). Moreover, the growth in the experiment with SF-295 CNS was -63.5% (active); in the experiment with SF-539 CNS, -71.2% (active); in the experiment with UACC-257 melanoma, -59.9% (active); in the experiment on M14 melanoma, -66.5% (active); in the experiment with HCT-15 colon it was -28.8% (active); in the experiment with HT29 colon, -37.9% (active). For the same compound, the growth in the experiment with SNB-75 CNS is -75.3% (active); in the experiment on U251 CNS it was -50.4% (active); with PC-3 prostate, 20%; in the experiment with SK-MEL-5 melanoma, -95.8% (active); in the experiment with UACC-62 melanoma, -32.2% (active); in the experiment with LOX IMVI melanoma it was -80.3% (active). Further, the growth in the experiment with SK-MEL-28 melanoma is -65.6% (active).
Consider `COc1ccc(/C=C/C(=O)c2cc(OC)c(OC)c(OC)c2)cc1OCC(=O)Nc1nc2ccc(OC(F)(F)F)cc2s1`, for which the growth in the experiment on DU-145 prostate is -30.3% (active); in the experiment on K-562 leukemia it was 5.93% (active); in the experiment on MALME-3M melanoma, 26.8%; in the experiment on MDA-MB-231 breast, -16.1% (active); with RXF 393 renal, -29.7% (active); in the experiment with SF-268 CNS, 9.91% (active). In addition, the growth is 0.996% (active) in the experiment on SF-295 CNS; -58.4% (active) in the experiment on SF-539 CNS; 68.6% in the experiment with UACC-257 melanoma; 1.09% (active) in the experiment on M14 melanoma; 11.7% in the experiment on HCT-15 colon; 20.1% in the experiment with HT29 colon. The growth in the experiment on SNB-75 CNS was -33.1% (active); with U251 CNS, -45.9% (active); with PC-3 prostate, 33.4%; in the experiment with SK-MEL-5 melanoma it was 2.06% (active); in the experiment with UACC-62 melanoma, 60%; in the experiment on LOX IMVI melanoma, -22.9% (active). Besides, in the experiment on SK-MEL-28 melanoma, the growth is 36.4%.
For the compound `C/C=C(\C)C(=O)N[C@H]1C(O)C[C@]2(C)C3CC[C@@]4(C)C(CC[C@@H]4C(C)N(C)C)C3CCC2C1O` (stereo partly drawn), the growth with DU-145 prostate is 74.6%; with K-562 leukemia it was 0.455% (active); with MALME-3M melanoma, 17.1%; in the experiment with MDA-MB-231 breast it was 65.2%; in the experiment with RXF 393 renal, 81%; with SF-268 CNS, 13.6%. In addition, the growth in the experiment on SF-295 CNS was 105%; with SF-539 CNS it was 7.02% (active); in the experiment on UACC-257 melanoma it was 14.6%; with M14 melanoma, -14.1% (active); with HCT-15 colon, -28.6% (active); with HT29 colon, 1.91% (active). Further, the growth in the experiment with SNB-75 CNS was 74.5%; with U251 CNS, 52.3%; in the experiment with PC-3 prostate, 45.5%; with SK-MEL-5 melanoma it was -41.3% (active); in the experiment on UACC-62 melanoma it was 62.3%; in the experiment with LOX IMVI melanoma, -26.3% (active). The growth in the experiment with SK-MEL-28 melanoma is -7.39% (active).
Take `Cc1ccc2c(=O)cc(C(=O)Nc3sc4c(c3C(=O)NCc3cccnc3)CCCC4)oc2c1C`: the growth is 103% in the experiment with DU-145 prostate; 96.4% with K-562 leukemia; 99.9% in the experiment on MALME-3M melanoma; 96.9% in the experiment with MDA-MB-231 breast; 116% in the experiment on RXF 393 renal; 93.2% in the experiment with SF-268 CNS. Besides, the growth in the experiment on SF-295 CNS was 102%; in the experiment on SF-539 CNS, 98.1%; with UACC-257 melanoma, 104%; in the experiment on M14 melanoma it was 104%; in the experiment with HCT-15 colon, 103%; with HT29 colon, 109%. Also, the growth is 91.7% with SNB-75 CNS; 96.1% in the experiment on SNB-19 CNS; 99.2% in the experiment on PC-3 prostate; 99.7% in the experiment on SK-MEL-5 melanoma; 96.6% in the experiment on UACC-62 melanoma; 93.1% in the experiment with LOX IMVI melanoma. Moreover, the growth with SK-MEL-28 melanoma is 104%.
With `Cc1ccc(/C=C/C(=O)c2ccc(-n3cc(CN4CCN(c5cc6c(cc5F)c(=O)c(C(=O)O)cn6C5CC5)CC4)nn3)cc2)cc1`, the growth in the experiment with DU-145 prostate was 96.3%; with K-562 leukemia it was 86%; in the experiment on MALME-3M melanoma, 96%; in the experiment on MDA-MB-231 breast, 75.5%; in the experiment on RXF 393 renal, 70.9%; with SF-268 CNS, 71.5%. In addition, the growth with SF-295 CNS was 86.9%; with SF-539 CNS it was 73.6%; with UACC-257 melanoma, 101%; in the experiment with M14 melanoma it was 87.4%; in the experiment with HCT-15 colon it was 97.6%; with HT29 colon, 98.9%. Moreover, the growth in the experiment on SNB-19 CNS is 86.4%; in the experiment with SK-MEL-5 melanoma, 86.2%; with UACC-62 melanoma, 77.6%; in the experiment with LOX IMVI melanoma it was 56.9%; in the experiment on SK-MEL-28 melanoma, 100%.
On to `Cc1ncc(C(=O)Nc2ccc(CN3CCN(C)CC3)c(C(F)(F)F)c2)cc1C#Cc1cnc(N)c2ncccc12`, for which the growth with DU-145 prostate is 34%; with K-562 leukemia it was -59.5% (active); in the experiment on MALME-3M melanoma, -79% (active); in the experiment with MDA-MB-231 breast, -78.9% (active); in the experiment with RXF 393 renal, -18.9% (active); in the experiment on SF-268 CNS, 29.8%. Besides, the growth was 48.8% with SF-295 CNS; 29.8% in the experiment with SF-539 CNS; 30.6% in the experiment with UACC-257 melanoma; -79.9% (active) with M14 melanoma; 20% in the experiment with HCT-15 colon; -13.8% (active) in the experiment with HT29 colon. Further, the growth in the experiment on SNB-19 CNS is 81%; in the experiment on U251 CNS, 45.7%; in the experiment on SK-MEL-5 melanoma it was -59.3% (active); in the experiment on UACC-62 melanoma, 7.13% (active); in the experiment with LOX IMVI melanoma, -3.58% (active).
